According to PubChem BioAssay (NCATS):
Inconclusive results are not listed. Where a call stands in place of a potency, no number is given. Calls of active or inactive are those of the source. Calls follow the shape of the dose curve; as a rule, active = well fitted inhibition curve with a large enough effect; inconclusive = small, poorly fitted or top-dose-only effect; inactive = flat fitted curve, though single readings scatter.

What was measured:
Assay in all cases: qHTS profiling for inhibitors of Plasmodium falciparum proliferation (AID 504749); also: nearly all actives have a fitted effect of over 60% in size
Details in all cases: P. falciparum in erythrocytes, SYBR Green DNA, 72 h; series mostly up to 28.7 µM
CP185 = test system: CP185
Outline: (§1)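 P. falciparum-infected erythrocytes (0.3% parasitemia, 2.5% hematocrit) incubated with compound 72 h at 37 C, 5% CO2. Parasite DNA detected by SYBR Green after lysis, overnight at room temperature; normalised to 0.29 uM artemisinin and DMSO.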

CP191 = test system: CP191
Outline: as §1

CP192 = test system: CP192
Outline: as §1

CP194 = test system: CP194
Outline: as §1

CP201 = test system: CP201
Outline: as §1

CP211 = test system: CP211
Outline: as §1

CP215 = test system: CP215
Outline: as §1

CP217 = test system: CP217
Outline: as §1

CP237 = test system: CP237
Outline: as §1

CP203 = test system: CP203
Outline: as §1
Potency is read from the fitted curve at half-maximal effect.

SMILES | Potency (CP185) | Potency (CP191) | Potency (CP192) | Potency (CP194) | Potency (CP201) | Potency (CP211) | Potency (CP215) | Potency (CP217) | Potency (CP237) | Potency (CP203)
CCCCOCCOCCOCc1cc2c(cc1CCC)OCO2 | inactive | inactive | inactive | inactive | inactive | inactive | inactive | inactive | inactive | 
CCN1CCC[C@H]1CNC(=O)c1c(O)c(Cl)cc(Cl)c1OC | inactive | inactive | inactive | inactive | inactive | inactive | inactive | inactive | inactive | 
CCN(CC)CCOCCOC(=O)C1(c2ccccc2)CCCC1 | inactive | 7.94 µM (active) | inactive |  | inactive | inactive | 15.1 µM (active) | 11.2 µM (active) | 2.51 µM (active) | 6.75 µM (active)
NC(Cc1ccc(Cl)cc1)C(=O)O (stereo not drawn) | inactive | inactive | inactive | inactive | inactive | inactive | inactive | inactive | inactive | 
COc1cc2c(cc1OC)-c1cc(=Nc3c(C)cc(C)cc3C)n(C)c(=O)n1CC2 | 5.62 µM (active) | 3.98 µM (active) | 9.53 µM (active) | 4.78 µM (active) | 4.26 µM (active) |  | 5.36 µM (active) | 3.55 µM (active) | 3.16 µM (active) | 
COCC(=O)O[C@]1(CCN(C)CCCc2nc3ccccc3[nH]2)CCc2cc(F)ccc2[C@@H]1C(C)C | 4.47 µM (active) | 4.47 µM (active) | 5.36 µM (active) | 6.01 µM (active) | 8.49 µM (active) | 4.26 µM (active) | 4.26 µM (active) | 2.51 µM (active) | 0.199 µM (active) | 
CN(C)C(=O)Oc1ccc[n+](C)c1 | inactive | inactive | inactive | inactive | inactive | inactive | inactive | inactive | inactive | 
CC(=O)OCC1=C(C(=O)O)N2C(=O)[C@@H](NC(=O)Cc3cccs3)[C@H]2SC1 | inactive | inactive | inactive | inactive | inactive | inactive | inactive | inactive | inactive | 
CN1CCN(CC(=O)N2c3ccccc3C(=O)Nc3cccnc32)CC1 | inactive | inactive | inactive | inactive | inactive | inactive | inactive | inactive | inactive | 
CCNC(=O)N1CCN(CCCC(c2ccc(F)cc2)c2ccc(F)cc2)CC1 | 0.447 µM (active) | 1.12 µM (active) | 7.57 µM (active) | 7.57 µM (active) | 7.57 µM (active) | 5.36 µM (active) | 4.26 µM (active) | 1.12 µM (active) | 2.51 µM (active) | 
CN(C)CC/C=C1\c2ccccc2COc2ccccc21 |  | inactive | inactive |  |  |  |  |  |  | 13.5 µM (active)
CCOC(=O)C1=C(C)NC(C)=C(C(=O)OC)C1c1cccc(Cl)c1Cl (stereo not drawn) | inactive | inactive | inactive |  | inactive | inactive |  | inactive | inactive | 
COCCOC(=O)C1=C(C)NC(C)=C(C(=O)OC(C)C)C1c1cccc([N+](=O)[O-])c1 (stereo not drawn) |  |  |  |  |  |  |  |  |  | 12 µM (active)
OCCN1CCN(CC/C=C2/c3ccccc3Sc3ccc(C(F)(F)F)cc32)CC1 |  | 5.01 µM (active) | 9.53 µM (active) | 7.57 µM (active) | 10.7 µM (active) | 5.36 µM (active) | 12 µM (active) |  | 10 µM (active) | 9.53 µM (active)
CN1C[C@H](C(=O)N[C@]2(C)O[C@@]3(O)[C@@H]4CCCN4C(=O)[C@H](Cc4ccccc4)N3C2=O)C[C@@H]2c3cccc4[nH]cc(c34)C[C@H]21 |  |  |  | 12 µM (active) |  | 12 µM (active) | 13.5 µM (active) |  |  | 
CC(=O)[C@]1(O)Cc2c(O)c3c(c(O)c2[C@@H](O[C@H]2C[C@H](N)[C@H](O)[C@H](C)O2)C1)C(=O)c1ccccc1C3=O | 11.2 µM (active) | 3.16 µM (active) |  | 15.1 µM (active) |  | 13.5 µM (active) | 10.7 µM (active) | 5.01 µM (active) | 3.55 µM (active) | 

SMILES | Potency (CP185) | Potency (CP191) | Potency (CP192) | Potency (CP194) | Potency (CP201) | Potency (CP211) | Potency (CP215) | Potency (CP217) | Potency (CP237) | Potency (CP203)
Brc1c(NC2=NCCN2)ccc2nccnc12 | inactive |  | inactive | inactive | inactive | inactive | inactive | inactive | inactive | 
CCC(=O)c1ccc2c(c1)N(CCCN(C)C)c1ccccc1S2 | inactive |  | inactive |  |  |  |  |  |  | 
CC(C)[N+](C)(CCOC(=O)C1c2ccccc2Oc2ccccc21)C(C)C | inactive |  |  |  | inactive | inactive | inactive |  |  | 
CCCC(C(=O)OCCN(CC)CC)(c1ccccc1)c1ccccc1 |  |  | 9.53 µM (active) |  |  |  | 12 µM (active) |  | 10 µM (active) | 12 µM (active)
NC1=NCC2c3ccccc3Cc3ccccc3N12 (stereo not drawn) | inactive |  | inactive | inactive | inactive | inactive |  | inactive | inactive | 
CN(C)C/C=C(/c1ccc(Br)cc1)c1cccnc1 | inactive |  |  | inactive | inactive |  | inactive | inactive |  | 
COc1cc(C(=O)OCCCN2CCCN(CCCOC(=O)c3cc(OC)c(OC)c(OC)c3)CC2)cc(OC)c1OC |  | 12.6 µM (active) |  |  |  |  |  |  | 6.31 µM (active) | 
CN(C)CC[C@@H](c1ccc(Br)cc1)c1ccccn1 |  |  | inactive |  |  | inactive |  | inactive |  | 
CC(C)COCC(CN(Cc1ccccc1)c1ccccc1)N1CCCC1 (stereo not drawn) |  | inactive | inactive | inactive |  | inactive | 7.57 µM (active) | inactive | 5.01 µM (active) | 
C[C@H](CS)C(=O)N1CCC[C@H]1C(=O)O | inactive | inactive |  | inactive | inactive |  | inactive | inactive | inactive | 
COc1ccc(CN(CCN(C)C)c2ccccn2)cc1 | inactive | inactive | inactive |  | inactive | inactive | inactive | inactive | 5.01 µM (active) | 
Cc1nc2ccccn2c(=O)c1CCN1CCC(C(=O)c2ccc(F)cc2)CC1 | inactive | 7.94 µM (active) | inactive |  | inactive | inactive | inactive | inactive |  | 
CN(C)CCCN1c2ccccc2Sc2ccc(C(F)(F)F)cc21 |  |  | inactive |  | inactive | inactive |  |  |  | 
CCCCNc1ccc(C(=O)OCCN(C)C)cc1 | inactive | inactive | inactive |  |  |  | inactive | inactive | inactive | inactive
NC(N)=NC(=O)Cc1c(Cl)cccc1Cl |  | 8.91 µM (active) |  |  |  |  |  | 6.31 µM (active) |  | 
CC1=C(C)C(=O)C(CCCCC#CCCCC#CCO)=C(C)C1=O |  |  |  | 19 µM (active) |  |  | 15.1 µM (active) | 10 µM (active) |  | 15.1 µM (active)
